Measurements as given in PubChem BioAssay (EPA / NIEHS).
Active and inactive are the calls of the source. Rule for the calls: active = hit-call score of the fitted dose curve at least 0.9, where 1 is the maximum; inactive = score below 0.9.

Tests used:
[1] = read-out: Collagen I, COL1A1 (gene 1277); assay: BSK_hDFCGF_CollagenI: BioMAP Diversity Plus: hDFCGF Assay for Collagen I Biomarker Activity (AID 2284250); conditions: primary human foreskin fibroblasts
Method in brief: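 ELISA read-out of Collagen I in human dermal foreskin fibroblast cultures, 24 h after dosing. Gain of signal versus DMSO vehicle defines activity.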

[2] = read-out: Interferon-inducible T-cell alpha chemoattractant (ITAC), CXCL11 (gene 6373); assay: BSK_hDFCGF_ITAC: BioMAP Diversity Plus: hDFCGF Assay for Interferon-inducible T-cell alpha chemoattractant (ITAC) Biomarker Activity (AID 2284251); conditions: primary human foreskin fibroblasts
Method in brief: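 Measured by ELISA, the chemokine level serves as the endpoint in human skin fibroblast primary cultures 24 h after compound addition. Increases relative to DMSO-treated wells define activity.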

[3] = read-out: Plasminogen activator inhibitor-1 (PAI1), SERPINE1 (gene 5054); assay: BSK_KF3CT_PAI1: BioMAP Diversity Plus: KF3CT Assay for Plasminogen activator inhibitor-1 (PAI1) Biomarker Activity (AID 2284252); conditions: primary human keratinocytes with fibroblasts
Method in brief: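 Keratinocyte + dermal fibroblast co-culture (human primary); 24 h post-dose; PAI-1 by ELISA; gain-of-signal fit vs DMSO control.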

[4] = read-out: Monocyte Chemoattractant Protein-1 (MCP1), CCL2 (gene 6347); assay: BSK_IMphg_MCP1: BioMAP Diversity Plus: IMphg Assay for Monocyte Chemoattractant Protein-1 (MCP1) Biomarker Activity (AID 2284253); conditions: primary human endothelial cells with macrophages
Method in brief: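 ELISA readout of MCP-1 at 24 hours in IMphg co-cultures of venular endothelial cells and macrophages, normalised to DMSO; parallel cultures stained with sulforhodamine B for overt cytotoxicity.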

[5] = read-out: Interleukin-8 (IL8), CXCL8 (gene 3576); assay: BSK_KF3CT_IL8: BioMAP Diversity Plus: KF3CT Assay for Interleukin-8 (IL8) Biomarker Activity (AID 2284254); conditions: primary human keratinocytes with fibroblasts
Method in brief: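 IL-8 read-out: ELISA, 24 h post-dose, human skin primary co-culture (keratinocytes + foreskin fibroblasts). DMSO = baseline; positive-direction fit.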

[6] = read-out: Macrophage Inflammatory Protein-1 Alpha (MIP1a), CCL3 (gene 6348); assay: BSK_IMphg_MIP1a: BioMAP Diversity Plus: IMphg Assay for Macrophage Inflammatory Protein-1 Alpha (MIP1a) Biomarker Activity (AID 2284255); conditions: primary human endothelial cells with macrophages
Method in brief: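 MIP-1a protein levels were quantified by ELISA after 24 h treatment of human endothelial cell–macrophage co-cultures, compared with DMSO. Parallel cultures were fixed with TCA and stained with 0.1% SRB to gauge overt cytotoxicity.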

[7] = read-out: Plasminogen activator inhibitor-1 (PAI1), SERPINE1 (gene 5054); assay: BSK_MyoF_PAI1: BioMAP Diversity Plus: MyoF Assay for Plasminogen activator inhibitor-1 (PAI1) Biomarker Activity (AID 2284256); conditions: primary human lung fibroblasts;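 note: PAI-1 protein level measured by ELISA in fibroblast cultures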
Method in brief: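 MyoF lung fibroblasts, human primary; compound 24 h; PAI-1 ELISA; positive-direction fit vs DMSO baseline; parallel SRB total-protein staining for cytotoxicity.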

CD69, CD69 (gene 969) = assay: BSK_IMphg_CD69: BioMAP Diversity Plus: IMphg Assay for CD69 Biomarker Activity (AID 2284257); conditions: primary human endothelial cells with macrophages
Method in brief: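 Readout is ELISA for CD69 in primary human venular endothelial cell/macrophage co-culture, taken at 24 h post-dosing. SRB staining of parallel cultures gauged overt cytotoxicity; signal increase versus DMSO defined activity.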

[8] = read-out: Eotaxin 3, CCL26 (gene 10344); assay: BSK_BF4T_Eotaxin3: BioMAP Diversity Plus: BF4T Assay for Eotaxin 3 Biomarker Activity (AID 2284258); conditions: primary human bronchial epithelial cells with fibroblasts
Method in brief: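 ELISA measurement of Eotaxin-3 after 24 h chemical exposure in a bronchial epithelial/dermal fibroblast co-culture, with DMSO as baseline. Parallel SRB staining (0.1% SRB after 10% TCA fixation, 560 nm) flagged overt cytotoxicity.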

[9] = read-out: Monocyte Chemoattractant Protein-1 (MCP1), CCL2 (gene 6347); assay: BSK_BF4T_MCP1: BioMAP Diversity Plus: BF4T Assay for Monocyte Chemoattractant Protein-1 (MCP1) Biomarker Activity (AID 2284259); conditions: primary human bronchial epithelial cells with fibroblasts
Method in brief: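 MCP-1 ELISA readout taken 24 h after dosing in the BF4T system (bronchial epithelial cells plus dermal fibroblasts). Parallel SRB total-protein staining flagged cytotoxicity; DMSO served as baseline, positive fitting direction.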

[10] = read-out: Intercellular Adhesion Molecule 1 (ICAM1), ICAM1 (gene 3383); assay: BSK_BF4T_ICAM1: BioMAP Diversity Plus: BF4T Assay for Intercellular Adhesion Molecule 1 (ICAM1) Biomarker Activity (AID 2284260); conditions: primary human bronchial epithelial cells with fibroblasts
Method in brief: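 ICAM-1 levels measured by ELISA after 24 h chemical treatment of bronchial epithelial cell/dermal fibroblast co-cultures, read against DMSO baseline. Overt cytotoxicity checked in parallel cultures by sulforhodamine B staining.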

[11] = read-out: Interleukin-8 (IL8), CXCL8 (gene 3576); assay: BSK_MyoF_IL8: BioMAP Diversity Plus: MyoF Assay for Interleukin-8 (IL8) Biomarker Activity (AID 2284261); conditions: primary human lung fibroblasts
Method in brief: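 Lung fibroblasts (human primary) → chemical exposure → 24 h → IL-8 measured by ELISA. Signal increase scored versus DMSO control.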

CD90, THY1 (gene 7070) = assay: BSK_BF4T_CD90: BioMAP Diversity Plus: BF4T Assay for CD90 Biomarker Activity (AID 2284262); conditions: primary human bronchial epithelial cells with fibroblasts
Method in brief: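 CD90 levels by ELISA after 24 h treatment of human bronchial epithelial cell/dermal fibroblast cultures, analysed versus DMSO. Overt cytotoxicity checked in parallel cultures by sulforhodamine B staining.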

[12] = read-out: Interleukin-8 (IL8), CXCL8 (gene 3576); assay: BSK_BF4T_IL8: BioMAP Diversity Plus: BF4T Assay for Interleukin-8 (IL8) Biomarker Activity (AID 2284263); conditions: primary human bronchial epithelial cells with fibroblasts
Method in brief: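 Human bronchial epithelial cells with dermal fibroblasts co-culture; IL-8 measured by ELISA 24 hours after dosing, fitted vs DMSO. Cytotoxicity tracked in parallel cultures by SRB total-protein staining.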

[13] = read-out: Interleukin-1 alpha (IL1a), IL1A (gene 3552); assay: BSK_BF4T_IL1a: BioMAP Diversity Plus: BF4T Assay for Interleukin-1 alpha (IL1a) Biomarker Activity (AID 2284264); conditions: primary human bronchial epithelial cells with fibroblasts
Method in brief: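 ELISA read-out of IL-1α from bronchial epithelial cell/dermal fibroblast co-cultures 24 h after compound addition. Increases scored against DMSO negative control. Cytotoxicity monitored by sulforhodamine B staining of parallel cultures.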

Decorin, DCN (gene 1634) = assay: BSK_MyoF_Decorin: BioMAP Diversity Plus: MyoF Assay for Decorin Biomarker Activity (AID 2284265); conditions: primary human lung fibroblasts
Method in brief: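 ELISA readout of decorin, 24 h post-dosing; primary human lung fibroblast (MyoF) culture; gain-of-signal fit vs DMSO baseline.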

KRT18 (gene 3875) = assay: BSK_BF4T_Keratin818: BioMAP Diversity Plus: BF4T Assay for Keratin 818 Biomarker Activity (AID 2284266); conditions: primary human bronchial epithelial cells with fibroblasts
Method in brief: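 Keratin 8/18 levels quantified by ELISA after 24 h chemical treatment of bronchial epithelial cell/dermal fibroblast co-cultures, fitted in positive direction relative to DMSO. Parallel SRB staining tracks overt cytotoxicity.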

[14] = BSK_MyoF_SRB: Viability Assessment in the BioMAP Diversity Plus: MyoF Assay (AID 2284267); conditions: primary human lung fibroblasts;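 note: total protein by SRB absorbance in parallel cultures as cytotoxicity measure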
Method in brief: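 Lung fibroblast cultures, 24 h post-dose; fix 10% TCA, stain 0.1% SRB, read 560 nm. Signal = total protein as cytotoxicity measure; fitted relative to DMSO negative control.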

[15] = read-out: Matrix Metallopeptidase 1 (MMP1), MMP1 (gene 4312); assay: BSK_MyoF_MMP1: BioMAP Diversity Plus: MyoF Assay for Matrix Metallopeptidase 1 (MMP1) Biomarker Activity (AID 2284268); conditions: primary human lung fibroblasts
Method in brief: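 Cells: human lung fibroblasts. Exposure: 24 h chemical dosing. Detection: ELISA for MMP1. Analysis: upward fitting against DMSO negative control.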

[16] = read-out: TIMP metallopeptidase inhibitor 1 (TIMP1), TIMP1 (gene 7076); assay: BSK_MyoF_TIMP1: BioMAP Diversity Plus: MyoF Assay for TIMP metallopeptidase inhibitor 1 (TIMP1) Biomarker Activity (AID 2284269); conditions: primary human lung fibroblasts
Method in brief: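 TIMP-1 levels were determined by ELISA in human lung fibroblasts treated for 24 h. DMSO served as negative control and baseline for upward curve fitting.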

Measured: outcome

OC(O)C(F)(F)C(F)(F)F
inactive: all assays above

FC(F)(F)C(F)(F)C(F)(F)C(F)(F)C(F)(F)C(F)(F)C(F)(F)CCI
not listed: [2]
inactive: all other assays above

FC(F)(F)C(F)(F)C(F)(F)C(F)(F)C(F)(F)C(F)(F)CC[Si](Cl)(Cl)Cl
not listed: [2]
inactive: all other assays above

O=S(=O)(O)CCC(F)(F)C(F)(F)C(F)(F)C(F)(F)F
not listed: [2]
inactive: all other assays above

CCN(CC)c1ccc2c(c1)Oc1cc(N(CC)CC)ccc1C21OC(=O)c2ccccc21
inactive: [7] | [11] | Decorin, DCN (gene 1634) | [14] | [15] | [16]
